# From PubChem BioAssay
# Assay: COS7 lysate on small-molecule microarray, probe aHis, 635 nm (AID 1123);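 also: z-score combines 667nm fluorescence intensity with signal-to-noise per printed compound spot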
# Conditions: COS7 cell lysate, fluorescence, higher = more signal
row,Compound,composite z-score
1,CC(C)=CCN[C@H](CO)c1ccccc1,0.0524
2,CCCC#C[Si](O[C@H](CC)c1cn(Cc2cccc(Cl)c2)nn1)(C(C)C)C(C)C,1.03
3,C=CCOC(=O)[C@H]1[C@@H]2C(=O)O[C@@H](c3ccccc3)[C@@H](c3ccccc3)N2[C@@H](c2ccc(OCCOC(=O)[C@H]3C[C@H]4C(=O)N[C@@H](CCCCNC(C)=O)C(=O)N4[C@H]3c3cccc(OCCO)c3)cc2)[C@]12C(=O)Nc1ccccc12,2.16
4,C=C(COC)/C(=C/C[C@@H](OC(=O)c1ccncc1)c1ccc(CO)o1)c1cc(C(=O)OC)ccc1OC,0.641
5,CC(C)C(=C=CC[C@@H](O)c1ccc(OCCO)cc1)C[C@@H](O)COCc1ccccc1,0.924
6,CCCCCCc1nc(-c2cc(C)c(OC)c(C)c2)cc2c1[Si](C(C)C)(C(C)C)OC2,-0.241
7,COc1cc2c(cc1O)C(C1CC1)N(Cc1sc3ccccc3c1Cl)CC2 (stereo unspecified),2.69
8,COCCOC(=O)N1C(=O)[C@@]2(c3cc(C#CCC(C(=O)OC)C(=O)OC)ccc31)[C@H](C(=O)N1CCN(c3ncccn3)CC1)[C@H]1C(=O)O[C@H](c3ccccc3)[C@H](c3ccccc3)N1[C@@H]2c1ccccc1OCCO,0.928
9,C[C@H]1NC(=O)[C@@]23C(=O)N[C@@H](Cc4ccccc4)C2[C@H](C)[C@@]2(C)O[C@H]2C3/C=C/C/C=C\CNC(=O)[C@@H]2CCCN2C1=O (stereo partly specified),0.0441
10,CCOC(=O)C[C@H]1[C@H](OC(=O)c2ccc(C(=O)c3ccccc3)cc2)[C@@H](NC(=O)c2ccc3ccccc3n2)c2cc(OCCCO)ccc2N1C(=O)c1ccccc1,0.994
11,CCCC[C@@H]1C[C@H]1[C@@H](NC(=O)c1cccs1)c1ccc(-c2ccccc2)cc1,0.874
12,COC(=O)[C@@]1(Cc2ccc(OC)cc2)[C@H]2c3cc(C(=O)N4CCCC4)n(Cc4ccc(O)c(OC)c4)c3C[C@H]2CN1C(=O)c1ccccc1,3.32
13,[N-]=[N+]=NCc1ccccc1C[C@]1(C(N)=O)COC(c2ccc(OCCCO)cc2)=N1,2.24
14,C=C(COC)C(=O)CC[C@@H](OC(C)=O)c1ccc(CO)o1,-0.137
15,O=C1c2ccccc2[C@](Cc2ccccc2I)(C(=O)NCCN2CCOCC2)[C@H](c2ccc(CO)cc2)N1Cc1ccccc1Cl,1.82
16,COCCCNC(=O)[C@]1(CCC(=O)OC(C)(C)C)N=C(c2ccc(OCCCO)cc2)O[C@@H]1c1ccccc1CN=[N+]=[N-],2.03
17,C=CCNC(=O)[C@@H]1[C@H]2C(=O)O[C@H](c3ccccc3)[C@H](c3ccccc3)N2[C@H](c2ccc(OCCO)cc2)[C@@]12C(=O)Nc1ccc(C#CCC(C(=O)OC)C(=O)OC)cc12,2
18,COc1cc2c(cc1OC)CN(C(=O)[C@@H]1[C@H]3C(=O)O[C@H](c4ccccc4)[C@H](c4ccccc4)N3[C@H](c3ccccc3OCCO)[C@@]13C(=O)Nc1ccc(C#CCCO)cc13)CC2,1.88

row,Compound,composite z-score
1,C=CCC(OC(C)=O)[C@@H]1[C@@H](N(Cc2cc3ccccc3o2)C(=O)c2cccc3ccccc23)c2cc(OCCCO)ccc2N1C(=O)c1ccc(-c2ccccc2)cc1 (stereo partly specified),0.317
2,COC(=O)[C@@]1(Cc2ccc(F)cc2)[C@H]2c3cc(C(=O)N4CCCC4)n(CCCNc4ncc(C(F)(F)F)cc4Cl)c3C[C@H]2CN1C(=O)c1ccccc1,2.01
3,CC(C)N1C(=O)c2ccccc2[C@](C)(C(=O)NCCN2CCOCC2)[C@@H]1c1ccc(CO)cc1,2.48
4,CC(C)C(=C=CC[C@@H](O)c1ccc(OCCO)cc1)C[C@@H](O)c1ccccn1,-0.0995
5,CO[C@H]1O[C@H](CO)[C@@H](OC(=O)Nc2ccc(Oc3ccccc3)cc2)[C@H](OC(=O)Nc2ccc3c(c2)OCO3)[C@H]1OC(=O)Nc1ccc2c(c1)OCO2,2.19
6,C=CCOC(=O)[C@H]1[C@@H]2C(=O)O[C@@H](c3ccccc3)[C@@H](c3ccccc3)N2[C@@H](c2ccc(OCCOC(=O)[C@@H]3C[C@@H]4C(=O)N[C@@H](CC(C)C)C(=O)N4[C@@H]3c3ccc(O)cc3)cc2)[C@]12C(=O)Nc1ccccc12,2.62
7,O=C(c1ccccc1)N1C(=O)[C@]2(COC(c3ccc(OCCCO)cc3)=N2)Cc2ccccc21,3.17
8,CCCc1cc2c(n1Cc1cc(F)cc(F)c1)C(C)C1CN(C(=O)c3ccccc3)C(C)(C(=O)OC)C21 (stereo unspecified),3.26
9,O=C(c1ccccc1)N1C(=O)[C@@]2(Cc3ccccc31)N=C(c1ccc(OCCCO)cc1)O[C@H]2c1ccccc1,2.41
10,CO[C@H]1O[C@H](CO)[C@@H](OC(=O)Nc2ccccc2)[C@H](OC(=O)Nc2ccccc2)[C@@H]1OC(=O)Nc1ccccc1,1.29
11,COc1ccc(CCNC(=O)[C@@]2(Sc3ccc(C)cc3)CC(=O)N(C3Cc4ccccc4C3)[C@@H]2c2ccc(CO)cc2I)cc1,1.17
12,CCCCCN1CC=CC23O[C@@H]4C=CCCOC(=O)C4[C@H]2C(=O)N(CCCCCO)[C@@H]3C1=O (stereo partly specified),0.718
13,COc1cc2c(cc1OC)CN(C(=O)[C@H]1[C@@H]3C(=O)O[C@@H](c4ccccc4)[C@@H](c4ccccc4)N3[C@@H](c3ccc(O)cc3)[C@]13C(=O)Nc1ccc(C#CCCO)cc13)CC2,1.46
14,CN1C=C(C(=O)OCCS(C)(=O)=O)C(C(=O)OCCS(C)(=O)=O)=CC(c2ccc(CO)cc2)=CC1C1CC1 (stereo unspecified),0.951
15,C=C[C@H](CO[Si](CC)(CC)CC)N(Cc1ccc(OC(C)=O)c(OC)c1)S(=O)(=O)c1ccc(Br)cc1,1.33
16,C[N+](C)(C)CCCCCCNC(=O)[C@@H]1C[C@@H]2C(=O)N[C@@H](Cc3ccccc3)C(=O)N2[C@@H]1c1cccc(OCCO)c1,1.59
17,NC(=O)[C@@H]1[C@H]2C(=O)O[C@H](c3ccccc3)[C@H](c3ccccc3)N2[C@H](c2ccc(O)cc2)[C@@]12C(=O)Nc1ccccc12,2.37
18,C=C(CCCC)/C(=C/C[C@@H](OC(C)=O)c1ccc(OCCO)cc1)c1cnc2ccccc2c1,0.696
